This is part of a sample that, as a whole, favours compounds with a hit. Of some 83,000 tested, about 20% had one in any assay.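 Method: cells in 96-well plates; compound added at one concentration; 48 h incubation; percent growth measured; values under 10 scored active.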 Calls of active or inactive are those of the source.
Experiments:
Test in all cases: NCI-60 one-dose screen, 48 h (100 = growth as untreated, 0 = no growth, -100 = all killed)
Settings in all cases: 10 µM unless noted
NCI-H23 lung = system: NCI-H23 lung
NCI-H226 lung = system: NCI-H226 lung
NCI-H322M lung = system: NCI-H322M lung
HOP-62 NSCLC = system: HOP-62 NSCLC
NCI-H460 lung = system: NCI-H460 lung
HOP-92 NSCLC = system: HOP-92 NSCLC
NCI-H522 lung = system: NCI-H522 lung
A549/ATCC NSCLC = system: A549/ATCC NSCLC
786-0 renal = system: 786-0 renal
COLO 205 colon = system: COLO 205 colon

Measured: growth

CCNC(=O)c1[nH]cc(-c2ccc(OC)cc2)c1-c1cc(OC)cc(OC)c1
inactive: NCI-H23 lung 91.9% | NCI-H226 lung 88.7% | NCI-H322M lung 97.7% | HOP-62 NSCLC 97.5% | NCI-H460 lung 99% | HOP-92 NSCLC 72.9% | NCI-H522 lung 62.6% | A549/ATCC NSCLC 91.3% | 786-0 renal 95.6% | COLO 205 colon 105%

C#CC(=O)Nc1cccc2c1cc(C)n2-c1nc2c(c(NCc3ccccc3)n1)CCCC2
active: NCI-H23 lung -43.1% | NCI-H226 lung -40.2% | NCI-H322M lung -82.4% | HOP-62 NSCLC -46.8% | NCI-H460 lung -48.3% | HOP-92 NSCLC -53.8% | NCI-H522 lung -82.2% | A549/ATCC NSCLC -46.5% | 786-0 renal -53.1% | COLO 205 colon -69.1%

COc1cnccc1-c1nc2ccc3[nH]ncc3c2c2c1CCCC2
inactive: NCI-H23 lung 67.1% | NCI-H226 lung 67% | NCI-H322M lung 67.1% | HOP-62 NSCLC 61% | NCI-H460 lung 44.7% | HOP-92 NSCLC 69.2% | NCI-H522 lung 30.6% | A549/ATCC NSCLC 47.6% | 786-0 renal 49% | COLO 205 colon 55.3%

COc1cc2oc(-c3cccc(C(=O)Nc4ccc(Cl)cc4)c3)cc(=O)c2c(OC)c1OC
active: HOP-92 NSCLC -2.18%
inactive: NCI-H23 lung 44.3% | NCI-H226 lung 36.5% | NCI-H322M lung 37% | HOP-62 NSCLC 12.8% | NCI-H460 lung 20.1% | NCI-H522 lung 25.2% | A549/ATCC NSCLC 23.6% | 786-0 renal 12% | COLO 205 colon 18%

O=C(N/N=C/c1cccnc1)c1ccccc1Nc1cccc(C(F)(F)F)c1
inactive: NCI-H23 lung 94.2% | NCI-H226 lung 109% | NCI-H322M lung 85.6% | HOP-62 NSCLC 77.5% | NCI-H460 lung 102% | HOP-92 NSCLC 72% | NCI-H522 lung 81.8% | A549/ATCC NSCLC 42.4% | 786-0 renal 83.7% | COLO 205 colon 105%

CN(C)C(=O)c1cc2cnc(Nc3ccc(-c4csc5c(=O)cc(N6CCOCC6)oc45)cc3)nc2n1C1CCCC1
active: NCI-H23 lung -10.2% | NCI-H226 lung 2.17% | NCI-H322M lung -29% | HOP-62 NSCLC -30.4% | NCI-H460 lung -26.4% | HOP-92 NSCLC -3.68% | NCI-H522 lung -65.1% | A549/ATCC NSCLC -36.8% | 786-0 renal -1.22% | COLO 205 colon -84.3%

CCn1ccnc1C(=O)/C=C/c1ccc(CC(=O)Nc2ccc(F)cc2)cc1
inactive: NCI-H23 lung 29.2% | NCI-H226 lung 87.4% | NCI-H322M lung 35.4% | HOP-92 NSCLC 62.8% | NCI-H522 lung 18.2% | A549/ATCC NSCLC 32.9% | 786-0 renal 24.6% | COLO 205 colon 33.4%
active: HOP-62 NSCLC 8.48% | NCI-H460 lung 5.47%

COc1cc(Nc2cc(O)c3c(=O)cc(-c4ccccc4)oc3c2)cc(OC)c1
active: NCI-H460 lung 7.62% | NCI-H522 lung -35.3%
inactive: NCI-H23 lung 35.9% | NCI-H226 lung 67.7% | NCI-H322M lung 44.1% | HOP-62 NSCLC 35.5% | HOP-92 NSCLC 79.5% | A549/ATCC NSCLC 25.9% | 786-0 renal 45.4% | COLO 205 colon 48.4%

O=c1[nH]nc(-c2ccc(Cl)cc2)cc1Cc1cccc([N+](=O)[O-])c1
inactive: NCI-H23 lung 104% | NCI-H226 lung 91.9% | NCI-H322M lung 119% | HOP-62 NSCLC 96.3% | NCI-H460 lung 99.9% | HOP-92 NSCLC 44.2% | NCI-H522 lung 90.6% | A549/ATCC NSCLC 81.9% | 786-0 renal 103% | COLO 205 colon 101%

CC1=NNC(=O)C1CCC(=O)N/N=C(\C)c1ccc2ccccc2c1 (stereo not given)
inactive: NCI-H23 lung 104% | NCI-H226 lung 99.6% | NCI-H322M lung 122% | HOP-62 NSCLC 115% | NCI-H460 lung 108% | HOP-92 NSCLC 94.4% | NCI-H522 lung 96.1% | A549/ATCC NSCLC 95.3% | 786-0 renal 103% | COLO 205 colon 167%

C[C@]12CCc3nc(Nc4cccc(O)c4)sc3C1=CC[C@@H]1[C@@H]2CC[C@]2(C)/C(=N\NC(N)=S)CC[C@@H]12
inactive: NCI-H23 lung 57.3% | NCI-H226 lung 91.8% | NCI-H322M lung 73.5% | HOP-62 NSCLC 32% | NCI-H460 lung 21.3% | HOP-92 NSCLC 52.1% | A549/ATCC NSCLC 59.3% | COLO 205 colon 42.7%
active: NCI-H522 lung -12.2% | 786-0 renal -36%

Cc1ccc(C2CC(c3cccc(Nc4ccncc4)c3)=NN2c2ccccc2)cc1 (stereo not given)
active: NCI-H23 lung -69.3% | NCI-H322M lung -87.4% | HOP-62 NSCLC -67% | NCI-H460 lung -77.8% | HOP-92 NSCLC -90.7% | NCI-H522 lung -65.1% | A549/ATCC NSCLC -60.2% | COLO 205 colon -69%
inactive: NCI-H226 lung 28.9% | 786-0 renal 22.1%

O=C(N=Nc1c(O)[nH]c2ccc(F)cc12)c1cc2ccccc2[nH]1
inactive: NCI-H23 lung 97.4% | NCI-H226 lung 94.6% | NCI-H322M lung 94.4% | HOP-62 NSCLC 94.5% | NCI-H460 lung 100% | HOP-92 NSCLC 96.4% | NCI-H522 lung 77.8% | A549/ATCC NSCLC 91.3% | 786-0 renal 97.3% | COLO 205 colon 117%

CC(=O)OCC(=O)[C@@]1(O)CC[C@H]2[C@@H]3CC(=C(Br)Br)C4=CC(=O)CC[C@]4(C)[C@H]3C(=O)C[C@@]21C
inactive: NCI-H23 lung 88.6% | NCI-H226 lung 92.1% | NCI-H322M lung 88.5% | HOP-62 NSCLC 71.9% | NCI-H460 lung 103% | HOP-92 NSCLC 87.3% | NCI-H522 lung 66.6% | A549/ATCC NSCLC 65.1% | 786-0 renal 85.1% | COLO 205 colon 99.5%

NC(=O)C1(N2CCCCC2)CCN(CCCC(=O)c2ccc(F)cc2)CC1
inactive: NCI-H23 lung 31.6% | NCI-H226 lung 43.7% | NCI-H322M lung 52.5% | HOP-62 NSCLC 38.3% | NCI-H460 lung 11.9% | HOP-92 NSCLC 92.5% | A549/ATCC NSCLC 79.3% | 786-0 renal 49.8% | COLO 205 colon 13.9%
active: NCI-H522 lung -30.2%

O=C(NCCc1ccccn1)OCc1nc2nc(Cl)nc(N3CCOCC3)c2[nH]1
inactive: NCI-H23 lung 37.6% | NCI-H322M lung 43.9% | HOP-62 NSCLC 27.3% | HOP-92 NSCLC 22.4% | A549/ATCC NSCLC 43.5% | 786-0 renal 13.9% | COLO 205 colon 17.2%
active: NCI-H226 lung -53.2% | NCI-H460 lung 3.35% | NCI-H522 lung -34.4%

O=C(Nc1ccc2ncnc(Nc3ccc(Oc4cccc(F)c4)c(Cl)c3)c2c1)c1ccc(CN2CCOCC2)cc1
inactive: NCI-H23 lung 20.1% | NCI-H226 lung 52% | NCI-H322M lung 60.7% | HOP-62 NSCLC 17.9% | NCI-H460 lung 38.8% | HOP-92 NSCLC 53.9% | A549/ATCC NSCLC 33.6% | 786-0 renal 42.2% | COLO 205 colon 40.1%
active: NCI-H522 lung 6.89%

COc1ccc(NS(=O)(=O)c2ccc(C)cc2)c([N+](=O)[O-])c1
inactive: NCI-H23 lung 96.6% | NCI-H226 lung 90.8% | NCI-H322M lung 94% | HOP-62 NSCLC 97.3% | NCI-H460 lung 106% | HOP-92 NSCLC 83.5% | NCI-H522 lung 87.9% | A549/ATCC NSCLC 99.7% | 786-0 renal 107% | COLO 205 colon 112%

Cc1nccc2c3ccc(OCc4cn(-c5ccc(Cl)cc5)nn4)cc3n(CCCc3ccccc3)c12
active: NCI-H226 lung -10.9% | HOP-62 NSCLC 6.51% | A549/ATCC NSCLC 4.77% | 786-0 renal -72.6% | COLO 205 colon -3.42%
inactive: NCI-H23 lung 70.5% | NCI-H322M lung 50% | NCI-H460 lung 14.4% | HOP-92 NSCLC 26.6% | NCI-H522 lung 46.6%

CCn1cc(C2NC(=O)c3ccccc3N2)c2cccc(C)c21 (stereo not given)
inactive: NCI-H23 lung 30.1% | NCI-H226 lung 57.2% | NCI-H322M lung 36.7% | HOP-62 NSCLC 31.6% | HOP-92 NSCLC 80.5% | A549/ATCC NSCLC 18.4% | 786-0 renal 39.4%
active: NCI-H460 lung 1.6% | NCI-H522 lung -39.8% | COLO 205 colon -17.3%

C=C(C)[C@@H]1CC[C@]2(CO)CC[C@]3(C)[C@H](CC[C@@H]4[C@@]5(C)CCCNC(C)(C)[C@@H]5CC[C@]43C)[C@@H]12
inactive: NCI-H23 lung 62.6% | NCI-H226 lung 84.4% | NCI-H322M lung 69.8% | HOP-62 NSCLC 79% | HOP-92 NSCLC 82% | NCI-H522 lung 64.2% | A549/ATCC NSCLC 44.9% | 786-0 renal 30.2%
active: NCI-H460 lung -54.4% | COLO 205 colon -63.5%

CC(=O)c1cccc(NS(=O)(=O)c2cccc(C(=O)Nc3ccc(Br)cc3)c2)c1
inactive: NCI-H23 lung 29.4% [25 µM] | NCI-H226 lung 49.3% [25 µM] | NCI-H322M lung 73.4% [25 µM] | HOP-62 NSCLC 68.9% [25 µM] | NCI-H460 lung 63.4% [25 µM] | HOP-92 NSCLC 33.9% [25 µM] | NCI-H522 lung 48.8% [25 µM] | A549/ATCC NSCLC 58% [25 µM] | 786-0 renal 56.2% [25 µM] | COLO 205 colon 61% [25 µM]

Cc1c(C(=O)NO)sc2ncnc(Nc3ccc(NC(=S)Nc4ccccc4)cc3)c12
inactive: NCI-H23 lung 96.5% | NCI-H226 lung 104% | NCI-H322M lung 107% | HOP-62 NSCLC 101% | NCI-H460 lung 102% | HOP-92 NSCLC 115% | NCI-H522 lung 92.1% | A549/ATCC NSCLC 101% | 786-0 renal 99.1% | COLO 205 colon 113%

O=C(Nc1nc(-c2ccccc2Cl)cs1)c1cc(-c2ccccc2)nc2ccc(Cl)cc12
inactive: NCI-H23 lung 51.3% | NCI-H226 lung 74.3% | NCI-H322M lung 93.8% | HOP-62 NSCLC 84.6% | NCI-H460 lung 102% | HOP-92 NSCLC 42.8% | NCI-H522 lung 78.6% | A549/ATCC NSCLC 99.7% | 786-0 renal 89.4% | COLO 205 colon 87.6%

Cc1ccc(C2CC(c3cccc(Nc4ccncc4)c3)=NN2c2cc(Cl)cc(Cl)c2)cc1 (stereo not given)
inactive: NCI-H23 lung 61.1% | NCI-H226 lung 86.3% | NCI-H322M lung 73.7% | HOP-62 NSCLC 40.5% | HOP-92 NSCLC 57.7% | NCI-H522 lung 21% | 786-0 renal 51%
active: NCI-H460 lung -73.4% | A549/ATCC NSCLC 4.87% | COLO 205 colon -43.1%

CC1(C)CCCN1CCCN1c2ccccc2Sc2ccc(Cl)cc21
inactive: NCI-H23 lung 72.5% | NCI-H226 lung 82.9% | NCI-H322M lung 74.1% | HOP-62 NSCLC 77% | NCI-H460 lung 60.8% | HOP-92 NSCLC 62.9% | NCI-H522 lung 76.6% | A549/ATCC NSCLC 83.8% | 786-0 renal 54.2% | COLO 205 colon 43.6%

Source: PubChem BioAssay (NCI)
